Values joined by “and” are separate entries in the source; they are usually repeats but may differ in a detail not shown here. Identical values can stand only once. Records with an inconclusive call do not appear. A call without a number means that no potency is given here. A structure can be active in one record and inactive in another. Active and inactive are the calls of the source. Unless noted, calls follow the shape of the dose curve; as a rule, active = well fitted curve in the direction sought with a large enough effect in the repeat runs; inconclusive = weak or mixed curves; inactive = no such curve, though single readings can be large; an effect the other way counts as inactive or inconclusive.
Key:
[1] = qHTS assay for small molecule agonists of the p53 signaling pathway (AID 651631; calls by dose curve; also: nearly all actives have a fitted effect of over 15% in size; also: potency is read from the fitted curve at half-maximal effect)
Method in brief: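 Agonist mode screen using a stably integrated beta-lactamase gene under p53 response elements in HCT-116 cells. Compound exposure lasts 16 h at 37 °C; fluorescence intensity is measured following 2 h FRET substrate loading.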

[2] = qHTS assay for small molecules that induce genotoxicity in human embryonic kidney cells expressing luciferase-tagged ATAD5 (AID 651632); also: nearly all actives have a fitted effect of over 15% in size
Method in brief: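 A rise in luciferase signal from ATAD5-tagged HEK293T cells marks genetic stress. Cells were exposed to compounds for 16 hr at 37C, 5% CO2, then luciferase was quantified after a 30 min room-temperature incubation with Amplite.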

[3] = qHTS assay for small molecule agonists of the p53 signaling pathway - cell viability (AID 651633; calls by dose curve; also: nearly all actives have a fitted effect of over 30% in size; also: potency is read from the fitted curve at half-maximal effect)
Method in brief: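 p53RE-bla cells were treated with compound for 16 hours at 37 C. Cytotoxicity was then measured as CellTiter-Glo luminescence after 30 min at room temperature.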

[4] = qHTS assay for small molecules that induce genotoxicity in human embryonic kidney cells expressing luciferase-tagged ATAD5 - cell viability (AID 651634; calls by dose curve; also: nearly all actives have a fitted effect of over 25% in size)
Method in brief: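 Cytotoxicity counter-readout: after 15.5 hr compound treatment at 37C, live-cell protease activity in ATAD5-luciferase HEK293T cells measured by CellTiter-Fluor fluorescence, 30 min development at 37C.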

[5] = qHTS assay for small molecule disruptors of the mitochondrial membrane potential - cell viability (AID 720634; calls by dose curve; also: nearly all actives have a fitted effect of over 20% in size; also: potency is read from the fitted curve at half-maximal effect)
Method in brief: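 Cytotoxicity was quantified from ATP content by CellTiter-Glo luminescence in the same wells as the MMP dye read-out. HepG2 (2,000 cells/well) were plated overnight and exposed to compounds for 1 hr at 37 C.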

[6] = qHTS assay for small molecule disruptors of the mitochondrial membrane potential (AID 720635); also: potency is read from the fitted curve at half-maximal effect
Method in brief: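 HepG2 cells exposed to compound 1 hr at 37C, then Mito-MPS dye 30 min. Ratio read of aggregate (540/590 nm) versus monomer (490/535 nm) fluorescence.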

[7] = qHTS assay to test for compound auto fluorescence at 590 nm (red) in HepG2 cells (AID 720674)
Method in brief: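 Fluorescence at 590 nm emission following 540 nm excitation was recorded from HepG2 wells one hour after compound transfer, with DMSO-only wells as vehicle and Rose Bengal sodium equivalency as the scale.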

[8] = qHTS assay to test for compound auto fluorescence at 535 nm (green) in HepG2 cells (AID 720675)
[9] = qHTS assay to test for compound auto fluorescence at 460 nm (blue) in HEK293 cells (AID 720678)
Method in brief: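 Intrinsic compound fluorescence is recorded in live HEK293 cultures after overnight incubation at 37C, 5% CO2, using excitation 405 nm and emission 460 nm. Values are referenced to triamterene.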

[10] = qHTS assay to test for compound auto fluorescence at 590 nm (red) in HEK293 cells (AID 720679)
Method in brief: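 Red autofluorescence, HEK293 cells: 2,000 cells/well; attach 4-5 hr 37C; add 23 nL cpd or DMSO; incubate o/n 37C 5% CO2; read Ex540/Em590; Rose Bengal sodium reference.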

SMILES | Potency [1] | Potency [2] | Potency [3] | Potency [4] | Potency [5] | Potency [6] | outcome [7] | outcome [8] | outcome [9] | outcome [10]
COC(N)=O | inactive | inactive | inactive | inactive | inactive | inactive | inactive | inactive | inactive | inactive
ClC=C(Cl)Cl | inactive | inactive | inactive | inactive | inactive | – | inactive | inactive | inactive | inactive
Nc1nc(N)nc(N)n1 | inactive | inactive | inactive | inactive | inactive | inactive | inactive | inactive | inactive | –
N#CCc1ccccc1 | inactive | inactive | inactive | inactive | inactive | inactive | inactive | inactive | inactive | –
CC(=O)C(C)(C)C | inactive | inactive | inactive | inactive | inactive | – | inactive | inactive | inactive | inactive
CC(C)(CCl)C(=O)Cl | inactive | inactive | inactive | inactive | inactive | – | inactive | inactive | inactive | inactive
c1ccc(C2CC2)c(OCC2=NCCN2)c1 | inactive | inactive | inactive | inactive | inactive | inactive | inactive | inactive | inactive | –
CCCCOC(=O)c1ccccc1C(=O)OCc1ccccc1 | inactive | inactive | inactive | inactive | inactive | – | inactive | inactive | inactive | inactive
C#CCOC(C(=O)OCCN(C)C)(c1ccccc1)c1ccccc1 | inactive | inactive | inactive | inactive | inactive | – | inactive | inactive | inactive | inactive
O=[N+]([O-])c1ccccc1CCl | inactive | inactive | inactive | inactive | inactive | inactive | inactive | inactive | inactive | –
CCCCNP(N)(N)=S | inactive | inactive | inactive | inactive | inactive | – | inactive | inactive | – | inactive
O=NN1CCCCCC1 | inactive | inactive | inactive | inactive | inactive | inactive | inactive | inactive | inactive | inactive
COC(=O)C(Cl)C(=O)OC | inactive | inactive | inactive | inactive | inactive | inactive | inactive | inactive | – | inactive
CCOC(=O)C(Cl)C(C)=O (centres undefined) | inactive | inactive | inactive | inactive | inactive | – | inactive | – | inactive | inactive
NNC(=O)c1cccnc1 | inactive | inactive | inactive | inactive | inactive | – | inactive | inactive | inactive | inactive
COCC(C)N(C(=O)CCl)c1c(C)csc1C (centres undefined) | inactive | inactive | inactive | inactive | inactive | inactive | inactive | – | inactive | inactive
Nc1ccc(N=Nc2ccc(-c3ccc(N=Nc4c(S(=O)(=O)O)cc5cc(S(=O)(=O)O)c(N=Nc6ccccc6)c(O)c5c4N)cc3)cc2)c(N)c1 | inactive | inactive | inactive | inactive | inactive | 6.24 µM (active) | inactive | inactive | inactive | –
[O-][Cl+]O | inactive | inactive | inactive | inactive | inactive | – | inactive | inactive | inactive | –
C=CCCl | inactive | inactive | inactive | inactive | inactive | – | inactive | inactive | inactive | inactive

SMILES | Potency [1] | Potency [2] | Potency [3] | Potency [4] | Potency [5] | Potency [6] | outcome [7] | outcome [8] | outcome [9] | outcome [10]
C=CC(C)=O | inactive | inactive | inactive | inactive | inactive | inactive | inactive | inactive | inactive | inactive
CC(C)(Cl)[N+](=O)[O-] | inactive | inactive | inactive | inactive | inactive | – | inactive | inactive | inactive | inactive
CC/C(=N\OC/C=C/Cl)C1=C(O)CC(C2CCOCC2)CC1=O (centres undefined) | inactive | inactive | inactive | inactive | inactive | inactive | inactive | – | inactive | –
CCOP(=S)(OCC)Oc1nc(Cl)c(Cl)cc1Cl | inactive | inactive | 54.6 µM (active) and inactive | inactive | 6.87 µM (active) | 13.7 µM (active) and 30.6 µM (active) | inactive | – | inactive | inactive
CCOc1ccc(C(C)(C)COCc2cccc(Oc3ccccc3)c2)cc1 | inactive | inactive | inactive | inactive | inactive | – | inactive | inactive | inactive | inactive
O=C(NCc1cccnc1)Nc1ccc([N+](=O)[O-])cc1 | inactive | inactive | inactive | inactive | inactive | – | inactive | – | inactive | –
O=C(O)COc1ccc(Cl)cc1 | inactive | inactive | inactive | inactive | inactive | – | inactive | – | – | inactive
CNC(C)Cc1ccccc1OC (centres undefined) | inactive | inactive | inactive | inactive | inactive | inactive | inactive | inactive | – | inactive
CCBr | inactive | inactive | inactive | inactive | inactive | – | inactive | – | inactive | inactive
Nc1nc(=S)[nH][nH]1 | inactive | inactive | inactive | inactive | inactive | inactive | inactive | inactive | inactive | inactive
N#Cc1cc(I)c(O)c(I)c1 | 4.33 µM (active) | inactive | 34.4 µM (active) | inactive | 4.33 µM (active) | 3.44 µM (active) | inactive | inactive | inactive | –
COc1c(C(C)(C)C)cc([N+](=O)[O-])c(C)c1[N+](=O)[O-] | inactive | inactive | inactive | inactive | inactive | – | inactive | inactive | inactive | inactive
CCCCCCC#N | inactive | inactive | inactive | inactive | inactive | – | inactive | – | inactive | inactive
CN1C(=O)NC(=O)C(C)(C2=CCCCC2)C1=O (centres undefined) | inactive | inactive | inactive | inactive | inactive | inactive | inactive | inactive | inactive | inactive
CC(c1ccc(O)cc1)(c1ccc(O)cc1)c1ccc(O)cc1 | 6.86 µM (active) | inactive | 6.86 µM (active) | inactive | inactive | 48.6 µM (active) | inactive | – | inactive | inactive
O=S(=O)(Cl)c1ccccc1 | – | inactive | inactive | inactive | inactive | inactive | inactive | inactive | inactive | –
C=CC(=O)NCNC(=O)C=C | inactive | inactive | inactive | inactive | – | – | inactive | inactive | inactive | –
O=S1(=O)OC(c2cc(Br)c(O)c(Br)c2)(c2cc(Br)c(O)c(Br)c2)c2ccccc21 | inactive | inactive | – | – | 28.1 µM (active) | – | inactive | inactive | inactive | –
C=CC(=O)OCC(C)C | inactive | inactive | – | inactive | – | – | inactive | inactive | inactive | inactive

SMILES | Potency [1] | Potency [2] | Potency [3] | Potency [4] | Potency [5] | Potency [6] | outcome [7] | outcome [8] | outcome [9] | outcome [10]
NCCCNCCCN | inactive | – | – | inactive | inactive | – | inactive | inactive | inactive | inactive
CO/C=C(/C(=O)OC)c1ccccc1COc1cccc(C(F)(F)F)n1 | 8.63 µM (active) | inactive | – | inactive | – | 6.85 µM (active) | inactive | inactive | inactive | inactive
Cc1ccccc1C(=O)Nc1cccc(OC(C)C)c1 | inactive | inactive | inactive | inactive | – | 30.6 µM (active) | inactive | inactive | inactive | inactive
CC(=O)NC1CCSC1=O (centres undefined) | – | inactive | inactive | inactive | inactive | inactive | inactive | inactive | inactive | inactive
C=CCOC(C)=O | inactive | inactive | inactive | – | inactive | – | inactive | – | inactive | –
C=CC(=O)OC | inactive | – | inactive | – | inactive | – | inactive | inactive | inactive | inactive
CCN(C)N=O | inactive | inactive | inactive | – | inactive | 1.9 µM (active) | inactive | inactive | inactive | –
O=NN1CCNCC1 | inactive | inactive | – | – | inactive | inactive | inactive | inactive | inactive | –
CCOc1nc(F)cc2nc(S(=O)(=O)Nc3c(Cl)cccc3Cl)nn12 | inactive | inactive | inactive | – | inactive | – | inactive | inactive | inactive | inactive
Cc1ccc2ccccc2c1 | inactive | inactive | – | inactive | inactive | inactive | inactive | inactive | inactive | inactive
CC(=O)CCC(C)=O | inactive | inactive | – | inactive | inactive | – | inactive | inactive | inactive | –
N#C/C(N)=C(/N)C#N | inactive | inactive | – | inactive | inactive | – | inactive | inactive | inactive | inactive
Clc1cc(Cl)c(Cl)c(Cl)c1 | – | inactive | inactive | inactive | inactive | inactive | inactive | inactive | inactive | inactive
CC(C)N(CCC(C(N)=O)(c1ccccc1)c1ccccn1)C(C)C (centres undefined) | – | inactive | inactive | inactive | inactive | inactive | inactive | inactive | – | –
Brc1ccc(Oc2ccccc2)cc1 | inactive | inactive | – | – | inactive | inactive | inactive | – | inactive | inactive
Clc1ccc(C2(Cn3cncn3)CC(Br)CO2)c(Cl)c1 (centres undefined) | inactive | inactive | inactive | – | – | – | inactive | inactive | inactive | –
Brc1ccccc1 | inactive | inactive | – | inactive | inactive | inactive | inactive | inactive | inactive | inactive
CCCCN(N=O)C(=N)N[N+](=O)[O-] | 62.4 µM (active) | – | inactive | inactive | inactive | inactive | inactive | inactive | inactive | inactive
